{
  "source": "the supplement of paper PMC4709259",
  "note": "Where a name gives a salt, the structure may show the parent alone. ± gives the standard deviation.",
  "data": [
    {"tested_on": "Jurkat", "test": "cell count relative to DMSO control (fraction of control); higher = more cells (less growth inhibition)", "settings": "48 h", "values": [
      {"smiles": "CN(C/C=C/c1ccccc1)Cc1cccc2ccccc12", "note": "[Naftifine·HCl] (concentration: 25 µM)", "cell count": "0.848 ± 0.089"},
      {"smiles": "CCc1cccc2c3c([nH]c12)C(CC)(CC(=O)O)OCC3", "note": "(stereo unspecified) [Etodolac] (concentration: 25 µM)", "cell count": "0.947 ± 0.018"},
      {"smiles": "CN(C)/N=N/c1[nH]cnc1C(N)=O", "note": "[Dacarbazine] (concentration: 25 µM)", "cell count": "0.836 ± 0.093"},
      {"smiles": "CC(C)OC(=O)CCC/C=C\\C[C@@H]1[C@@H](/C=C/[C@@H](O)COc2cccc(C(F)(F)F)c2)[C@H](O)C[C@@H]1O", "note": "[Travoprost] (concentration: 25 µM)", "cell count": "0.668 ± 0.084"},
      {"smiles": "COCC1=C(C(=O)OC(C)OC(=O)OC(C)C)N2C(=O)[C@@H](NC(=O)/C(=N\\OC)c3csc(N)n3)[C@H]2SC1", "note": "(stereo partly specified) [Cefpodoxime Proxetil] (concentration: 25 µM)", "cell count": "0.872 ± 0.045"},
      {"smiles": "C[C@H]1[C@H](NC(=O)/C(=N\\OC(C)(C)C(=O)O)c2csc(N)n2)C(=O)N1S(=O)(=O)O", "note": "[Aztreonam] (concentration: 25 µM)", "cell count": "0.64 ± 0.086"},
      {"smiles": "Nc1nc2c(ncn2COCCO)c(=O)[nH]1", "note": "[Acyclovir (Acycloguanosine) Zovirax] (concentration: 25 µM)", "cell count": "0.842 ± 0.022"},
      {"smiles": "Cc1ccc(Nc2nccc(N(C)c3ccc4c(C)n(C)nc4c3)n2)cc1S(N)(=O)=O", "note": "[Pazopanib·HCl] (concentration: 25 µM)", "cell count": "0.772 ± 0.12"},
      {"smiles": "C[C@@H]1[C@H](O)[C@@H](C)/C=C/C=C/C=C/C=C/C=C/C=C/C=C/[C@H](O[C@@H]2O[C@H](C)[C@@H](O)[C@H](N)[C@@H]2O)C[C@@H]2O[C@](O)(C[C@@H](O)C[C@@H](O)[C@H](O)CC[C@@H](O)C[C@@H](O)CC(=O)O[C@H]1C)C[C@H](O)[C@H]2C(=O)O", "note": "[Amphotericin B] (concentration: 25 µM)", "cell count": "0.27 ± 0.024"},
      {"smiles": "COc1cc(NC(C)CCCN)c2ncccc2c1", "note": "(stereo unspecified) [Primaquine Phosphate] (concentration: 25 µM)", "cell count": "0.742 ± 0.042"},
      {"smiles": "Cc1c(OCC(F)(F)F)ccnc1C[S+]([O-])c1nc2ccccc2[nH]1", "note": "(stereo unspecified) [Lansoprazole] (concentration: 25 µM)", "cell count": "0.617 ± 0.01"},
      {"smiles": "CC(=O)OC[C@H]1O[C@@H]([S-])[C@H](OC(C)=O)[C@@H](OC(C)=O)[C@@H]1OC(C)=O.CCP(CC)CC.[Au+]", "note": "[Auranofin] (concentration: 250 nM)", "cell count": "0.762 ± 0.058"},
      {"smiles": "C[n+]1ccccc1/C=N/O", "note": "[Pralidoxime Chloride] (concentration: 25 µM)", "cell count": "0.959 ± 0.1"},
      {"smiles": "C[C@@H]1C/C=C/C=C/C=C/C=C/[C@H](O[C@@H]2O[C@H](C)[C@@H](O)[C@H](N)[C@@H]2O)C[C@@H]2O[C@](O)(C[C@@H](O)C[C@H]3O[C@@H]3/C=C/C(=O)O1)C[C@H](O)[C@H]2C(=O)O", "note": "[Natamycin] (concentration: 25 µM)", "cell count": "1.01 ± 0.096"},
      {"smiles": "CCOC(=O)C1=C[C@@H](OC(CC)CC)[C@H](NC(C)=O)[C@@H](N)C1", "note": "[Oseltamivir Phosphate] (concentration: 25 µM)", "cell count": "0.939 ± 0.075"},
      {"smiles": "S=c1[nH]cnc2nc[nH]c12", "note": "[Mercaptopurine Hydrate] (concentration: 25 µM)", "cell count": "0.792 ± 0.1"},
      {"smiles": "CN(CCOc1ccc(NS(C)(=O)=O)cc1)CCc1ccc(NS(C)(=O)=O)cc1", "note": "[Dofetilide] (concentration: 25 µM)", "cell count": "0.872 ± 0.084"},
      {"smiles": "CCC[C@@H]1C[C@@H](C(=O)N[C@@H]([C@H]2O[C@H](SC)[C@H](O)[C@@H](O)[C@H]2O)[C@H](C)Cl)N(C)C1", "note": "[Clindamycin·HCl] (concentration: 25 µM)", "cell count": "0.805 ± 0.14"},
      {"smiles": "CCCc1nc(C(C)(C)O)c(C(=O)O)n1Cc1ccc(-c2ccccc2-c2nnn[nH]2)cc1", "note": "[Olmesartan] (concentration: 25 µM)", "cell count": "1.16 ± 0.1"},
      {"smiles": "O=C(c1ccc(OCCN2CCCCC2)cc1)c1c(-c2ccc(O)cc2)sc2cc(O)ccc12", "note": "[Raloxifene·HCl] (concentration: 25 µM)", "cell count": "0.675 ± 0.044"},
      {"smiles": "O=C(O)CCNC(=O)c1ccc(/N=N/c2ccc(O)c(C(=O)O)c2)cc1", "note": "[Balsalazide] (concentration: 25 µM)", "cell count": "0.669 ± 0.047"}
    ]}
  ]
}
